Compound activity from PubChem BioAssay.
NS1 function inh: qHTS Assay for Inhibitors of Influenza NS1 Protein Function | Potency, µM (highest dose often 46.1 µM) | AID 2326, 2010 | actives 0.4% (n = 270,000); calls by dose curve; also: actives are rising curves; nearly all actives have a fitted effect of over 50% in size
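In this qHTS, NS1 from influenza A is expressed in budding yeast, where it slows growth. Cells are switched from glucose to 2% galactose medium (pH 6.0, -URA), treated with compound, and growth recovery is read at OD600.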
Sm TGR inh: qHTS Assay for the Inhibitors of Schistosoma Mansoni Peroxiredoxins; AID 485364, 2010; purified TGR, DTNB reduction, TNB absorbance 405 nm; actives 3% (n = 360,000); Schistosoma mansoni thioredoxin glutathione reductase (TGR), Q962Y6; Potency, µM (titrated, usually from 114 µM), most hits filed as inhibitors; also: nearly all actives have a fitted effect of over 60% in size
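Kinetic colorimetric format: TGR-catalysed, NADPH-driven DTNB reduction monitored via TNB absorbance. Enzyme dispensed at 20 nM; compound exposure 15 min at room temperature before reaction start.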
Pf growth 96h: Primary qHTS for delayed death inhibitors of the malarial parasite plastid, 96 hour incubation | P. falciparum luciferase reporter growth, 96 h | Potency, µM (series often up to 28.7 µM), actives largely listed as inhibitors | actives 6.9% (n = 320,000)
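96 h incubation, 37 C, 5% CO2, of luciferase-reporter P. falciparum-infected RBCs (2% hematocrit, 0.05% parasitemia final) with test compounds; endpoint luminescence.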
AMA1 RON2 block: qHTS for Inhibitors of AMA1-RON; Towards Development of Antimalarial Drug Lead: Primary Screen | Plasmodium falciparum AMA1 (3D7) - RON2 peptide interaction | AlphaScreen AMA1-biotinylated RON2 peptide binding | Potency, µM (top dose mostly 58.2 µM), hits mostly inhibitors | actives 0.2% (n = 360,000) | AID 720542, 2013; also: nearly all actives have a fitted effect of over 45% in size
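AMA1 (3D7) with his tag at 25 nM final met compounds first, then biotinylated RON2 peptide at 25 nM; detection used donor plus acceptor beads, 10 µg/mL apiece, read by AlphaScreen after 30 min at room temperature.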
Pf growth 48h: Primary qHTS for delayed death inhibitors of the malarial parasite plastid, 48 hour incubation | actives 5.9% (n = 310,000) | Potency, µM (doses to about 28.7 µM), actives largely listed as inhibitors | P. falciparum luciferase growth in erythrocytes, 48 h | AID 504832, 2011
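Here the parasites carry a stable luciferase gene and grow inside erythrocytes in Albumax-based RPMI medium with compound for one erythrocytic cycle. Activity is scored as loss of luminescent signal.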
Large screens that a line does not name were inactive. Shown are actives, neighbours in structure and some others; about 11% of the full set was active somewhere. Unless noted, calls follow the shape of the dose curve; as a rule, active = well fitted curve in the direction sought with a large enough effect; inconclusive = small, poorly fitted or top-dose-only effect, or another doubt; inactive = no such curve, though single readings can be large; an effect the other way counts as inactive or inconclusive.

Cc1nc2ccccc2c(=O)n1/N=C/c1ccccc1O	none
O=C(CCl)Nc1ccc(N=Nc2ccccc2)cc1	Sm TGR inh 39.8µM, Pf growth 96h inconclusive, Pf growth 48h 4.65µM
COc1ccc(NC(=O)c2ccccc2)c([N+](=O)[O-])c1	none (no result: NS1 function inh)
O=S(=O)(/N=C/c1c(O)ccc2ccccc12)c1ccccc1	Sm TGR inh 39.8µM
CCOC(=O)C1=C(O)CSC1=Nc1ccccc1	none
COc1ccccc1C(=O)N(Cc1ccc(Cl)cc1)C1CCS(=O)(=O)C1 (centres undefined)	Pf growth 96h 12µM
COc1ccc(NC(=S)NC(NC(=O)CF)C(Cl)(Cl)Cl)c([N+](=O)[O-])c1 (centres undefined)	Sm TGR inh 39.8µM, Pf growth 96h inconclusive
CCCS(=O)(=O)N1CCC(C(=O)NCCN2CCC(Cc3ccccc3)CC2)CC1	Pf growth 48h 4.1µM
COc1ccc([C@H]2CC(=O)C=C(c3ccc(-c4ccccc4)c(F)c3)C2)cc1	none (no result: NS1 function inh)
CCOC(=O)N/N=C/c1ccccc1OCc1ccc(Cl)cc1	Pf growth 96h 2.08µM, Pf growth 48h 2.94µM
Cc1cc(NC(=O)c2cc(C(C)C)on2)no1	Pf growth 96h inconclusive
O=C(Nn1cnnc1)c1ccc(Cl)cc1	none
COCCOC(=O)C1=C(C)NC(=O)NC1c1ccc(-c2cc(Cl)ccc2Cl)o1 (centres undefined)	Sm TGR inh 17.8µM
C/C(=N/NC(=O)CNC(=O)/C=C/c1ccco1)c1ccc(Cl)cc1	Sm TGR inh 8.91µM, Pf growth 96h inconclusive
CCCN(Cc1nnc(-c2ccccc2Cl)o1)C(=O)COc1ccc(Cl)cc1	Pf growth 96h inconclusive, Pf growth 48h inconclusive (no result: NS1 function inh)
CCCCn1c(N)c(N(CCOC)C(=O)CCNC(=O)c2ccccc2Cl)c(=O)[nH]c1=O	none
CCOC(=O)c1c(-c2ccccc2)csc1NC(=O)CSc1nc(C)cc(C)n1	Pf growth 96h inconclusive, Pf growth 48h 13µM
COc1ccccc1/C=C/C(=O)NCC(=O)N/N=C(/C)c1ccc(Cl)cc1	none
O=C(NC1CC1)C1CCN(S(=O)(=O)c2ccc(Cl)cc2)CC1	Pf growth 48h 1.7µM
Cc1ccc(Cn2nnc3c(=O)[nH]c(C4CCN(S(=O)(=O)c5ccccc5F)CC4)nc32)cc1	NS1 function inh inconclusive
CCOc1cc2sc(N3CCC(C(=O)Nc4ccc(C(C)C)cc4)CC3)nc2cc1Br	none (no result: NS1 function inh, Pf growth 96h, AMA1 RON2 block, Pf growth 48h)
COc1ccc(NC(=O)NCCCN2CCC(Cc3ccccc3)CC2)cc1	Pf growth 96h inconclusive
CCN(CC)CCNCc1cc(Cl)c(OCC(=O)Nc2ccccc2)c(OC)c1	Pf growth 96h inconclusive, Pf growth 48h inconclusive
COc1cc(CNC(C)c2ccccc2)cc(Cl)c1OCC(=O)Nc1ccccc1 (centres undefined)	Pf growth 96h inconclusive, Pf growth 48h 12µM
CCc1noc(C)c1C(=O)N1CCCC(C(=O)c2cc(F)ccc2F)C1 (centres undefined)	none
CCOC(=O)c1[nH]c2ccc(C)cc2c1NC(=O)CN1CCCCC1	Pf growth 48h inconclusive
CCOc1ccc(NC(=O)CN(C)C(=O)CCCc2c[nH]c3ccccc23)cc1OCC	Pf growth 96h inconclusive, Pf growth 48h 10.4µM (no result: NS1 function inh)
Cc1nn(-c2ccccc2)c(C)c1/C=N\N1CCN(c2ccc(Cl)cc2)CC1	Pf growth 96h inconclusive, Pf growth 48h 13µM
Fc1cccc(/C=N/Nc2cc(N3CCOCC3)ncn2)c1	Pf growth 96h 2.33µM
COC(=O)C1=C(N)Oc2cc(C)[nH]c(=O)c2C1c1cc(OC)c(OC)c(OC)c1 (centres undefined)	Pf growth 48h 10.4µM
COc1ccccc1/C=C/C=N/NC(=O)c1ccncc1	none
CN1CCN(C(=O)c2cc3nc(-c4ccc(Cl)cc4)cc(C(F)(F)F)n3n2)CC1	none (no result: Pf growth 48h)
C[C@@H]1CC[C@H]2[C@@H](C)C(=O)O[C@@H]3O[C@@]4(C)CC[C@@H]1[C@]32OO4	Pf growth 96h 0.0033µM, Pf growth 48h 0.0033µM
C/C(CC(=O)Nc1cccnc1)=N\NC(=O)C(C)Oc1ccc(Cl)cc1Cl (centres undefined)	Pf growth 96h inconclusive
N#Cc1ccc(NC(=O)CSc2nc3[nH]c(=O)cc(O)c3s2)cc1	Pf growth 96h 1.5µM, Pf growth 48h inconclusive (no result: NS1 function inh)
COc1ccc([C@H]2CC(=O)C=C(c3cccc(F)c3OC)C2)cc1	none (no result: NS1 function inh)
COc1ccc(NC(=S)NC(NC(=O)c2cccc(C)c2)C(Cl)(Cl)Cl)c([N+](=O)[O-])c1 (centres undefined)	Pf growth 48h 3.29µM
CCOc1ccc(CCNC(=O)C2CCN(S(=O)(=O)CC)CC2)cc1OCC	Pf growth 96h 2.6µM
CC(C)N(c1ccccc1)c1ccc(NC(=O)[C@@H]2O[C@H](CO)[C@H](O)[C@H](O)[C@H]2O)cc1	none (no result: NS1 function inh, Sm TGR inh, Pf growth 96h, Pf growth 48h)
Cc1ccc(NC(=O)/C(C#N)=C(\N)C(Cl)(Cl)Cl)nc1	Sm TGR inh inconclusive (no result: NS1 function inh)
Cc1ccc(-c2nc(C#N)c(N3CCC(C(N)=O)CC3)o2)cc1	Pf growth 96h inconclusive
Cc1ccc(-c2nnc(N3CCC(C)CC3)c3ccccc23)cc1C	Pf growth 96h inconclusive, Pf growth 48h 13µM (no result: NS1 function inh)
CCOc1ccc(OCC)c(NC(=O)c2cnc(SC)nc2-c2ccccc2)c1	none (no result: NS1 function inh, Pf growth 96h, AMA1 RON2 block, Pf growth 48h)
Cc1cc(CN2CCN(c3cccc(C)c3C)CC2)cs1	none (no result: NS1 function inh, Pf growth 96h, AMA1 RON2 block, Pf growth 48h)
CCN(c1ccccc1)S(=O)(=O)c1ccc(Cl)c(NC(=O)COC(=O)c2ccc(O)cc2)c1	Pf growth 96h 12µM, Pf growth 48h inconclusive
CCOC(=O)N1CCN(C(=O)C(NC(=O)c2ccc(C(C)(C)C)cc2)C(C)C)CC1 (centres undefined)	Pf growth 96h inconclusive, Pf growth 48h 9.3µM (no result: NS1 function inh)
C[C@@]12CCC(=O)C=C1CC[C@H]1C2[C@@H](O)C[C@]2(C)[C@@H]1CC[C@@]2(O)C(=O)CO (some centres undefined)	none (no result: Sm TGR inh, Pf growth 96h, AMA1 RON2 block, Pf growth 48h)
COC(=O)c1[nH]c2cc(C)ccc2c1NC(=O)CN1CCCc2ccccc21	Pf growth 96h inconclusive, Pf growth 48h inconclusive
COc1cc(CN2CCCC(C(=O)c3sccc3C)C2)cc(Cl)c1O (centres undefined)	Sm TGR inh inconclusive, Pf growth 96h inconclusive, Pf growth 48h inconclusive
COCCNC(=O)C1CCCN(C(=O)c2ccc(OC)c(F)c2)CC1 (centres undefined)	none (no result: NS1 function inh, Sm TGR inh, Pf growth 96h, Pf growth 48h)
